LGR2 antag = Drosophila LGR2 receptor signaling inhibition. HEK293 LGR2, CRE-luciferase, bursicon-stimulated, 4 h. actives 0.35% (n = 380,000). inhibition, % at 9.99 µM;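 active means drop in luminescence signal, shown as inhibition above about 50% in the replicate tests, limit read from the data, passing the limit was not always enough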;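 further: agonist challenge used bursicon conditioned medium at about half maximal strength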
LMP1 NFkB inh = inhibitors of Epstein-Barr LMP1-induced NF-kappaB reporter | LMP1-induced NF-kappaB luciferase reporter cells, luminescence | inhibition, % at 12.5 µM | actives 0.69% (n = 350,000) | AID 504558; in the data active means inhibition above about 41%;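 further: 0% = neutral control wells and 100% = reference inhibitor control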
TROY signal inh = TROY signaling inhibition; actives 0.98% (n = 360,000); Q293 LMP1-TROYcd NF-kB luciferase reporter, 4 h; inhibition, % at 10 µM;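 active means compounds whose plate-normalised and pattern-corrected inhibition of the luciferase reporter signal at the single screening dose is 50% or more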
EWS-Fli block = blocks EWS/Fli oncoprotein-driven transcription; A673 NR0B1-luciferase reporter, viability-normalised; inhibition, % at 12.6 µM; actives 0.67% (n = 350,000);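 active means mean inhibition of at least 50% after viability correction, with every replicate also passing that limit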;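 further: firefly luciferase signal divided by Alamar Blue viability fluorescence both relative to DMSO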
TWEAK Fn14 block = TWEAK-Fn14 signaling inhibition. AID 1159606. inhibition, % at 10 µM. actives 2% (n = 360,000). TWEAK-stimulated Fn14 reporter cells, luciferase luminescence, 8 h; in the data active means inhibition above about 50%
The depositor's hits bear a star; . = no result given; ! = not active in a repeat. An excerpt weighted towards active compounds, which were near 2.6% of everything screened.

SMILES | LGR2 antag | LMP1 NFkB inh | TROY signal inh | EWS-Fli block | TWEAK Fn14 block
CC(C)C(NC(=O)C1CCCCC1)C(=O)Nc1ccc2c(c1)OCCO2 (stereo not drawn) | . | 3 | 33 | . | 63*
CCNC(=O)C[C@H]1C=C[C@@H](NC(=O)C2CCOCC2)[C@H](CO)O1 | -3 | . | . | -5 | .
C[C@@H]1CN([C@@H](C)CO)C(=O)Cc2cc(NC(=O)Nc3ccc(F)cc3)ccc2O[C@H]1CN(C)S(=O)(=O)c1ccc(Cl)cc1 | 1 | . | . | -1 | .
O=C(C[C@H]1CC[C@@H](NC(=O)Cc2ccccn2)[C@H](CO)O1)NCCc1ccncc1 | -4 | . | . | 4 | .
O=C(C1CCCN(S(=O)(=O)c2cccc3nsnc23)C1)N1CC=C(c2ccccc2)CC1 (stereo not drawn) | . | 18 | 27 | . | 51*
CCCCCCOC(=O)C[N+](C)(C)CCOC1CC2CCC1(C)C2(C)C (stereo not drawn) | . | 8 | 4 | . | -1
COc1ccccc1CNC(=O)Cc1ccc(OC)c(OC)c1 | 4 | 5 | 13 | 25 | 68*
O=C(NC1CCCC1)[C@H]1[C@H](CO)[C@H]2Cn3c(cccc3=O)[C@H]2N1CC1CCOCC1 | 10 | . | . | -8 | .
COc1ccc(S(=O)(=O)N(C)C[C@@H]2Oc3ccc(NC(=O)CCCCCC(=O)Nc4ccccc4N)cc3CC(=O)N([C@H](C)CO)C[C@H]2C)cc1 | 4 | . | . | -3 | .
C/C(=N/OC(=O)c1ccc(C)cc1)c1cccs1 | . | 2 | 62* | . | 29
O=C(O)C1CC(=O)N(c2ccc3c(c2)OCCO3)C1 (stereo not drawn) | . | 13 | 33 | . | 63*
Cc1cccc(C(=O)NCN2CCN(c3ccccc3C#N)CC2)c1 | 3 | 82* | -9 | -9 | 12
O=C(N/N=C/c1cccc2ccccc12)c1cc(C2CC2)[nH]n1 | -27 | 53* | -52 | -68 | -19
O=C(Cc1ccncc1)NCC[C@@H]1CC[C@H](NC(=O)C2CCC2)[C@@H](CO)O1 | -10 | . | . | 4 | .
O=C(CCN1CCCCC1)NCC[C@H]1CC[C@@H](NS(=O)(=O)c2cccc(F)c2)[C@H](CO)O1 | 15 | . | . | 9 | .
CO[C@@H]1CN(C)C(=O)c2ccc(NC(C)=O)cc2OC[C@@H](C)N(C(=O)Cc2cccnc2)C[C@H]1C | -5 | . | . | 14 | .
CCn1cc(C(=O)NCc2cccc(F)c2)c(=O)c2cc(F)c(N3CCN(C(=O)c4ccco4)CC3)cc21 | . | 13 | 42 | . | 52*
COc1ccc(S(=O)(=O)Nc2ccc3c(c2)C(=O)N([C@@H](C)CO)C[C@@H](C)[C@H](CN(C)Cc2ccncc2)OCCCC[C@@H](C)O3)cc1 | 2 | . | . | -3 | .
CS(=O)(=O)N1CC(=O)N2[C@H](C1)[C@@H](c1ccc(C#CC3CCCC3)cc1)[C@@H]2CO | 3 | . | . | 1 | .
CCCCCCCn1c2c(c(=N)c3ccccc31)CCC2 | 27 | 21 | 46 | 58* | 56*
COc1cccc(CNCCNC(=O)c2ccco2)c1OC | . | -10 | 6 | . | 1
COCCNC(=O)C[C@H]1C[C@H]2c3cc(NC(=O)Nc4ccccc4)ccc3O[C@H]2[C@@H](CO)O1 | 2 | . | . | 1 | .
CC1C(=O)N2CCCc3cc(S(=O)(=O)N4CCCCC4)cc1c32 (stereo not drawn) | -11 | -1 | 14 | -5 | -1
Cc1ccc(C(=O)O/N=C(\N)c2nonc2N)cc1 | 78* | -25 | 66* | -25 | 55*
O=C1C(N2CCOCC2)=C(n2nnc3ccccc32)C(=O)c2ccccc21 | . | 65* | 14 | . | 45
C[C@@H]1CN([C@@H](C)CO)C(=O)c2cc(Br)cnc2O[C@@H]1CN(C)Cc1ccccc1 | 2 | . | . | 0 | .
Cc1ccccc1CNc1ccc(C(CC(N)=O)NC(=O)c2ccc(Br)cc2)cc1[N+](=O)[O-] (stereo not drawn) | -9 | 60* | 23 | 4 | -10
Cc1ccc(-c2nnc3c(C(F)(F)F)nc4ccccc4n23)cc1 | -4 | 7 | -40 | . | 0

From PubChem
